Assay outcomes deposited in PubChem by National Center for Advancing Translational Sciences (NCATS).
Most compounds without a hit are left out; they make up all but 11% or so of the library.
HTT aggregate = mutant huntingtin aggregation inhibition; PC12 HttQ103-GFP aggregates, Acumen cytometry, 40 h; Potency, µM (titrated, usually from 46.1 µM), inactives show top-dose activity change, negative = inhibition, actives largely listed as inhibitors; 1.1% of 220,000 active; also: potency is read from the fitted curve at half-maximal effect; % is scaled to controls: 0 for no effect and ±100 for the full control effect; nearly all actives have a fitted effect of over 60% in size
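Read-out: GFP aggregate count by laser scanning cytometer (488 nm excitation, 500-530 nm emission, 1–25 µm objects >6 SD above background). Cells: PC12, inducible HTTex1-Q103-GFP, 100 nM tebufenozide; compounds titrated.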
HPGD inh = inhibitors of human 15-hydroxyprostaglandin dehydrogenase (HPGD); 4.3% of 150,000 active; Potency, µM, without a hit: top-dose activity change, negative = inhibition, most hits filed as inhibitors; purified HPGD, NADH fluorescence kinetic, PGE2 substrate; AID 894; active = well fitted inhibition curve with a large enough effect, not every such curve was filed as active; inconclusive = small, poorly fitted or top-dose-only effect, or another doubt; inactive = no such curve, though single readings can be large or run the other way; also: potency is read from the fitted curve at half-maximal effect; % is scaled to controls: 0 for no effect and ±100 for the full control effect
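20 nM HPGD preincubated 15 min at room temperature with compound in 50 mM Tris-HCl pH 8, 0.01% Tween 20. Started with 1 mM NAD+ and 30 uM prostaglandin E2; NADH fluorescence (360/450 nm) read 5 times over 30-s intervals, last minus first.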
RGS12 GoLoco inh = blocks human Gai1 binding to RGS12 GoLoco peptide, red readout; P63096; Gai1:RGS12 GoLoco peptide FP, rhodamine, 10 min; Potency, µM (top dose mostly 61.6 µM), inactives show at the highest dose activity, negative = inhibition, most hits filed as inhibitors; 0.44% of 230,000 active; active = well fitted inhibition curve with a large enough effect, not every such curve was filed as active; inactive = no such curve, though single readings can be large or run the other way; also: potency is read from the fitted curve at half-maximal effect; % is scaled to controls: 0 for no effect and ±100 for the full control effect; nearly all actives have a fitted effect of over 30% in size
Target sequence (P63096 whole entry, looked up): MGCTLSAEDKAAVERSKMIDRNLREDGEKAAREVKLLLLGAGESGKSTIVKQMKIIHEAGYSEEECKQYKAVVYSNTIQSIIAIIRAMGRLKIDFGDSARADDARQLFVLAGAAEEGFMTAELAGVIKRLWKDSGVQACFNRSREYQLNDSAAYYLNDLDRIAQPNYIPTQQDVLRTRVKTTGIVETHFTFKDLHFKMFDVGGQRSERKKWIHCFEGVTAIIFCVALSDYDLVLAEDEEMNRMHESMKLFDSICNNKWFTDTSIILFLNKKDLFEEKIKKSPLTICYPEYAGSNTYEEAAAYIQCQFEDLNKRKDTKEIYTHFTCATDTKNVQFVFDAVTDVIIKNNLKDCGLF
PNC assembly inh = blocks assembly of the perinucleolar compartment | AID 2417 | activity change (PNC), negative = inhibition, % at 10 µM | 3.1% of 140,000 active | PC3M PTB-GFP, PNC prevalence imaging, 16 h; stronger effect = lower value;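 active = readout at or below -70, meaning at least 70% loss of cells showing the perinucleolar compartment, a nuclear body marking cancer cells; inconclusive = readout between -30 and a set limit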;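 also: plate controls were DMSO wells for no effect and camptothecin positive control wells for full effect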
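Compounds are pinned in duplicate onto adhered PC3M cells stably expressing GFP-tagged PTB and incubated 16 h at 37 C. Cells are then fixed, nuclei stained with Hoechst, and PNC-positive cells counted.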
HTT cytoprotect = Huntington cell model cytoprotection by ATP luminescence. PC12 HTT-Q103 induced, cytoprotection, ATP luminescence, 40 h. Potency, µM (series often up to 56.4 µM), without a hit: cytoprotection (ATP increase), most hits filed as activators. 0.14% of 230,000 active. AID 1471; also: potency is read from the fitted curve at half-maximal effect; % of control where 0% means no effect; nearly all actives have a fitted effect of over 45% in size
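Quantitative HTS on tebufenozide-induced (100 nM) PC12 cells expressing HTTQ103 exon 1–GFP; compounds tested as a concentration series; survival measured via cellular ATP.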
ALDH1A1 block = blocks purified human ALDH1A1 activity; P00352; Purified ALDH1A1, NADH fluorescence, propionaldehyde substrate; Potency, µM (top dose mostly 75.3 µM), for the others: at the top dose activity, negative = inhibition, most hits filed as inhibitors; 7.3% of 220,000 active; active = well fitted inhibition curve with a large enough effect, not every such curve was filed as active; inconclusive = small, poorly fitted or top-dose-only effect, or another doubt; inactive = no such curve, though single readings can be large or run the other way;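 also: potency is read from the fitted curve at half-maximal effect; plate controls were no enzyme wells and a reference inhibitor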
The depositor's hits bear a star; [ ] = remark or other dose. Unless noted, calls follow the shape of the dose curve; as a rule, active = well fitted curve in the direction sought with a large enough effect; inconclusive = small, poorly fitted or top-dose-only effect, or another doubt; inactive = no such curve, though single readings can be large; an effect the other way counts as inactive or inconclusive.

What do the screens show for `Cc1oc2ccc(O)c(CN3CCOCC3)c2c1C(C)O` (stereo not given)?
HTT aggregate: 2.6%; HPGD inh: -2.5%; RGS12 GoLoco inh: -16.3%; PNC assembly inh: inconclusive; HTT cytoprotect: 0.1%[1.9 µM]; ALDH1A1 block: 7.08µM*

How did Cc1ccsc1/C=N\NC(=O)c1cc(C(C)(C)C)[nH]n1 do in these assays?
HTT aggregate: -19.5%; RGS12 GoLoco inh: 7.9%; HTT cytoprotect: -10.1%; ALDH1A1 block: -8.4%

How did COc1ccccc1-c1cncnc1NCc1cccs1 do in these assays?
RGS12 GoLoco inh: 2.5%; HTT cytoprotect: inconclusive; ALDH1A1 block: 13.9%

How did CS(=O)(=O)N1CCC2(CCCN(c3ccccn3)C2)CC1 do in these assays?
HPGD inh: inconclusive; RGS12 GoLoco inh: -2.4%; HTT cytoprotect: 2.1%; ALDH1A1 block: inconclusive

Results for O=C(OCC(=O)N1CCc2ccccc2C1)c1cccs1 ?
HTT aggregate: 10.0%; RGS12 GoLoco inh: -0.5%; HTT cytoprotect: -15.7%; ALDH1A1 block: -8.9%

How did CCNc1ccc(Br)cc(C(=O)/C=C/c2c(Cl)cccc2Cl)c1=O do in these assays?
HTT aggregate: inconclusive; HPGD inh: 8.91µM*; RGS12 GoLoco inh: 73.1%; PNC assembly inh: 80.2; HTT cytoprotect: -4.4%[10 µM]; ALDH1A1 block: 7.94µM*

What do the screens show for `COc1ccc(C(=O)c2ccc(OC)c(N)c2)cc1N`?
HTT aggregate: inconclusive; HPGD inh: -31.7%; RGS12 GoLoco inh: -21.1%; PNC assembly inh: 19.9; HTT cytoprotect: -43.7%; ALDH1A1 block: 20µM*

How did COCCn1c(SCCCc2ccccc2)nc2c1c(=O)[nH]c(=O)n2C do in these assays?
HTT aggregate: -3.0%; PNC assembly inh: 33.6; HTT cytoprotect: -15.0%; ALDH1A1 block: 20µM*

Results for COc1ccc2cc1Oc1ccc(cc1)CC1c3c(cc4c(c3Oc3cc5c(cc3OC)CCN(C)C5C2)OCO4)CCN1C (stereo not given) ?
HTT aggregate: -37.7%; HPGD inh: -3.9%; RGS12 GoLoco inh: 19.4%; HTT cytoprotect: -95.6%; ALDH1A1 block: -3.3%

What do the screens show for `COc1ccc(CNc2nc(-c3ccc(N(C)C)cc3)nc3ccccc23)c(OC)c1`?
RGS12 GoLoco inh: 8.91µM*; HTT cytoprotect: -105.4%; ALDH1A1 block: inconclusive

Results for NS(=O)(=O)c1cc2c(cc1Cl)N[C@@H]([C@@H]1C[C@@H]3C=C[C@H]1C3)NS2(=O)=O ?
HPGD inh: -1.0%; RGS12 GoLoco inh: 12.8%; HTT cytoprotect: inconclusive; ALDH1A1 block: 4.1%

Results for C=N[C@H](C(=O)N[C@@H]1C(=O)N2[C@@H]1SC(C)(C)[C@@H]2C(=O)O)c1ccccc1 ?
HPGD inh: inconclusive; RGS12 GoLoco inh: -2.6%[21.6 µM]; HTT cytoprotect: 2.1%[40.3 µM]; ALDH1A1 block: 3.2%[20.9 µM]

How did C=CCOC(=O)/C(=C/c1ccco1)NC(=O)/C=C/c1ccccc1 do in these assays?
HTT aggregate: 10.3%; HPGD inh: -29.4%; RGS12 GoLoco inh: 206.6%; PNC assembly inh: -0.2; HTT cytoprotect: 8.4%[10 µM]; ALDH1A1 block: 15.8µM*

How did COc1cccc(-c2nc(COc3ccc(Cl)cc3Cl)no2)c1 do in these assays?
HTT aggregate: 14.8%[9.22 µM]; RGS12 GoLoco inh: 12.2%; HTT cytoprotect: 8.0%[10 µM]; ALDH1A1 block: -7.3%

What do the screens show for `C=CCNC1=C(Cl)C(=O)N(c2ccccc2Cl)C1=O`?
HTT aggregate: 25.8%; HPGD inh: -16.6%; RGS12 GoLoco inh: 4.7%; PNC assembly inh: 18.2; HTT cytoprotect: -24.8%; ALDH1A1 block: 25.1µM*

Results for COc1ccc(CNc2nc(-c3cccc(NS(C)(=O)=O)c3)nc3ccccc23)c(OC)c1 ?
RGS12 GoLoco inh: -6.6%; HTT cytoprotect: -214.3%; ALDH1A1 block: -6.0%
